Reference: PubChem BioAssay AID1347414 (National Center for Advancing Translational Sciences (NCATS), 2020)
Results filed as inconclusive are left out. Calls of active or inactive are those of the source. Calls follow the shape of the dose curve; as a rule, active = well fitted inhibition curve with a large enough effect; inconclusive = small, poorly fitted or top-dose-only effect; inactive = no such curve, though single readings can be large or run the other way.

experiment: qHTS to identify inhibitors of the type 1 interferon - major histocompatibility complex class I in skeletal muscle: Secondary screen by immunofluorescence; conditions: C25cl48 myoblasts, IFN-b induced HLA-ABC immunofluorescence, 24 h; series mostly up to 49.8 µM; also: nearly all actives have a fitted effect of over 70% in size
In short: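 HLA-ABC immunofluorescence, with nuclear and cell-body stains, was quantified by laser scanning cytometry. Read-out followed 24 h of IFN-beta (4.0 ng/ml) stimulation of C25cl48 human myoblasts with compounds titrated 1:3 over 11 points from 50 uM, with ruxolitinib as inhibitor control.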
Potency is read from the fitted curve at half-maximal effect.

Potency, active:
O=C1Nc2nc(-c3c(O)cccc3OCC3CC3)cc([C@@H]3CCCNC3)c2CO1 4.58 µM
COC(=O)c1nc(Cl)c(Cl)nc1N 5.76 µM
CC1(COc2ccc3c(c2)ncn3-c2ccc3cccc(N4CCC(N)CC4)c3n2)COC1 5.14 µM
Cc1ncsc1-c1ccc([C@H](C)NC(=O)[C@@H]2C[C@@H](O)CN2C(=O)[C@@H](NC(=O)COCCCOCCNC(=O)C[C@@H]2N=C(c3ccc(Cl)cc3)c3c(sc(C)c3C)-n3c(C)nnc32)C(C)(C)C)cc1 0.145 µM
